# An excerpt weighted towards active compounds, which were near 0.73% of everything screened.
# VHR inh abs: VHR1 phosphatase inhibitors, primary screen, biochemical, absorbance, uHTS; Dual specificity protein phosphatase 3 (Homo sapiens), P51452; recombinant VHR phosphatase, pNPP absorbance; inhibition, % at 13.3 µM; 290,000 compounds, 0.52% hits; AID 1654, 2009; in the data active means inhibition above about 50%
# Target sequence (P51452 whole entry, looked up): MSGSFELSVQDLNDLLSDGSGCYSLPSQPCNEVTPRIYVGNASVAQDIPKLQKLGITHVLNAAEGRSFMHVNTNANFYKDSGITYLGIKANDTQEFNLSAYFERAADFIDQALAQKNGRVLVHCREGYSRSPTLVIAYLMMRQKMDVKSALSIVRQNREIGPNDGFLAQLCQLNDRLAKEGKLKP
# Vc quorum ag-1: inducers of Vibrio cholerae quorum light production without autoinducers, primary screen, BH1578 luxS cqsA deficient, single point | activation, % at 18.7 µM | 350,000 compounds, 0.16% hits | AID 588436, 2011 | V. cholerae BH1578 lux reporter, luminescence, 6 h; in the data active means activation mostly above about 9.7%, no sharp cut-off
# TcdB inh: TcdB glycohydrolase inhibitors, primary screen, biochemical, single point, plate reader | 350,000 compounds, 0.24% hits | TcdB glycohydrolase enzymatic assay | inhibition, % at 9.99 µM; in the data active means inhibition above about 10%
# Yp Topo-I inh: Yersinia pestis topoisomerase I inhibitors, primary screen, biochemical, cleavage product accumulation, plate reader, single point; Y. pestis Topo-I cleavage product accumulation; activity, % at 10 µM; 360,000 compounds, 0.064% hits; in the data active means activity above about 50%, passing the limit was not always enough
# BioA inh: M. tuberculosis BioA enzyme inhibitors, primary screen, biochemical, plate reader, single point, HTS; 360,000 compounds, 0.096% hits; purified M. tuberculosis BioA enzyme; AID 602481, 2012; 7,8-diaminopelargonic acid synthase BioA (Mycobacterium tuberculosis); inhibition, % at 9.99 µM; in the data active means inhibition above about 40%
# Vc quorum ag-2: V. cholerae lux activation without autoinducers – BH1578 luxS cqsA deficient, cherry-pick, plate reader, dose response. shares compounds with Vc quorum ag-1. V. cholerae BH1578 lux reporter, luminescence, 6 h. activation, % at 50 µM. 620 tested, under 10 active. AID 602243, 2012; call rule not given here
# An asterisk follows results filed as active; i = inactive; nt = not tested or not shown.
SMILES,VHR inh abs,Vc quorum ag-1,TcdB inh,Yp Topo-I inh,BioA inh,Vc quorum ag-2
O=C(CNC(=O)c1ccncc1)Nc1ccc(F)c(F)c1,0,12,0,3,0,0
CC(=O)C1=CCC(c2ccc(Br)cc2)N(S(=O)(=O)c2ccc(C)cc2)C1 (stereo not drawn),nt,nt,3,nt,0,nt
O=C(N[C@@H]1CC[C@H](CCn2cc(C3(O)CCCC3)nn2)O[C@@H]1CO)C1CCCC1,nt,nt,0,nt,-1,nt
O=C(NCC[C@@H]1CC[C@@H](NS(=O)(=O)c2cccc(F)c2)[C@@H](CO)O1)C1CCC1,nt,nt,-1,nt,-4,nt
CCOC(=O)C1CCCN(Cc2cccc(Cl)c2)C1 (stereo not drawn),4,12,nt,4,0,0
O=C(C[C@@H]1CC[C@H]2[C@@H](COC[C@H](O)CN2S(=O)(=O)c2ccccc2)O1)NCc1ccc(-c2ccccc2)cc1,nt,nt,-2,nt,3,nt
CO[C@H]1CN(C)C(=O)c2ccc(NC(C)=O)cc2OC[C@@H](C)N(Cc2ccccc2F)C[C@H]1C,nt,nt,0,nt,12,nt
C[C@@H]1CN([C@@H](C)CO)C(=O)c2cc(NS(C)(=O)=O)ccc2O[C@H]1CN(C)S(=O)(=O)c1cn(C)cn1,nt,nt,0,nt,-1,nt
CC(=O)c1ccc(NC(=O)/C(=C\c2ccccc2)NC(=O)/C=C/c2ccccc2)cc1,20,i,nt,37,nt,nt
CCCCCn1nc(C(=O)N(CC(C)C)c2c(N)n(CCCC)c(=O)[nH]c2=O)c2ccccc2c1=O,nt,9,0,2,-3,0
COc1cc(C(C)=O)ccc1OCC(=O)Nc1cc(Cl)ccc1-n1cncn1,nt,19,-1,2,-1,0
C[C@@H]1CN([C@H](C)CO)S(=O)(=O)c2ccc(-c3cccnc3)cc2O[C@@H]1CN(C)C,nt,nt,1,nt,-1,nt
C/C(CC(=O)Nc1cc(C)ccn1)=N\NC(=O)c1ccc(C)cc1,13,0,-1,-11,nt,nt
C[C@H]1CCCCO[C@H](CN(C)C(=O)Cc2ccccc2)[C@@H](C)CN([C@@H](C)CO)C(=O)c2cc(NC(=O)Nc3ccc(F)cc3)ccc2O1,nt,nt,-4,nt,-3,nt
COCC(=O)N[C@@H]1C=C[C@H](CC(=O)NCc2ccc(Cl)cc2)O[C@H]1CO,nt,nt,-2,nt,3,nt
CC(=O)c1c(N2CCC(C(N)=O)CC2)nc(=S)n(-c2ccccc2)c1C,17,7,nt,-10,1,0
Cc1onc(-c2ccccc2)c1C(=O)Nc1nc2c(s1)CCCC2,-6,7.6*,nt,-1,-1,0
CO[C@H]1CC[C@@H]2CCOc3c(C#N)cccc3C(=O)N(C)C[C@H](OC)[C@@H](C)C(=O)N(C)C[C@@H]1O2,nt,nt,-1,nt,-1,nt
Cn1c(SCc2cnc(-c3ccccc3)s2)nnc1C1COc2ccccc2O1 (stereo not drawn),-11,27*,nt,17,0,31
Cc1ccc(N/N=C/c2cccnc2)cc1,-3,0,nt,2,0,nt
CCS(=O)(=O)N1CCN(C(=O)CCC2CCCC2)CC1,-9,28*,nt,9,0,6
CCN1[C@@H]2c3ccc(C4=CCCCC4)c(=O)n3C[C@H]1[C@H](CO)[C@H]2C(=O)N1CCCCC1,nt,nt,0,nt,-1,nt
O=C(C[C@@H]1CC[C@H](NC(=O)CC2CC2)[C@H](CO)O1)NCc1ccc(Cl)cc1,nt,nt,0,nt,0,nt
Brc1ccc(C2=Nn3c(nnc3-c3n[nH]c4c3CCC4)SC2)cc1,-1,25*,nt,21,-2,0
Cc1ccc(C(=O)c2ccc(C)cc2)cc1,17,-1,1,-2,-2,nt
SMILES,VHR inh abs,Vc quorum ag-1,TcdB inh,Yp Topo-I inh,BioA inh,Vc quorum ag-2
O=C(COC(=O)COc1ccc(Cl)cc1)NC1CCS(=O)(=O)C1 (stereo not drawn),nt,-1,0,1,-2,nt
O=C(CNC(=O)c1cccc(S(=O)(=O)N2CCc3ccccc32)c1)Nc1ccc(F)c(F)c1F,nt,12,-2,9,-2,5
CCN(C(=O)COc1ncnc2ccc(Br)cc12)C1CCS(=O)(=O)C1 (stereo not drawn),5,17*,nt,-8,-1,-1
COCC(=O)N1CC(=O)N2[C@H](CO)[C@@H](c3ccc(C#CC(C)C)cc3)[C@H]2C1,nt,nt,-1,nt,nt,nt
COc1ccc(S(=O)(=O)N2CCCC(C(=O)NCc3ccc(F)cc3)C2)cc1 (stereo not drawn),7,-1,0,8,-1,nt
CC(=O)Nc1ccc(N2CCCC2)cc1,0,25,nt,-15,nt,0
Cc1ccc(C(=O)OCC(=O)NCCNC(=O)COC(=O)c2ccc(C)s2)s1,nt,12,1,1,0,0
Cc1cc(C)c(S(=O)(=O)Nc2ccccn2)c(C)c1,-8,52*,0,-2,-3,0
C[C@@H]1CN([C@@H](C)CO)C(=O)c2cccc(NC(=O)C3CCOCC3)c2O[C@@H]1CN(C)S(=O)(=O)c1ccccc1,nt,nt,0,nt,4,nt
C[C@@H]1CN([C@H](C)CO)C(=O)c2cc(C3=CCCCC3)cnc2O[C@H]1CN(C)Cc1cccnc1,nt,nt,0,nt,15,nt
CCc1ccc(OCCNC(=O)c2cccs2)cc1,11,nt,nt,11,4,i
COc1ccc(N2CCN(C(=O)c3nn(C)c4c3CS(=O)(=O)c3ccccc3-4)CC2)cc1,-4,i,0,17,-1,nt
Cc1ccc2nc(SCc3nnc(-c4ccccc4Br)o3)[nH]c2c1,17,12,nt,8,1,0
CCCn1nnnc1NCc1c(Cl)cccc1Cl,18,i,1,-14,nt,nt
CCCCn1c(N)c(N(CC)C(=O)c2ccncc2)c(=O)[nH]c1=O,nt,1,1,1,1,nt
Cc1ccc(S(=O)(=O)N(C)C[C@@H]2Oc3ccc(N(C)C)cc3CC(=O)N([C@H](C)CO)C[C@@H]2C)cc1,nt,nt,-4,nt,0,nt
O=C(Nc1ccc(Cl)c(Cl)c1)Nc1ccccc1C(=O)O,1,13,nt,-3,2,0
COc1ccc2c3c([nH]c2c1)[C@H](CO)N(Cc1ccccc1)CC31CCN(C(=O)Nc2cccc(F)c2)CC1,nt,nt,-6,nt,nt,nt
CNC[C@H]1Oc2c(NS(=O)(=O)c3ccc(C)cc3)cccc2C(=O)N([C@H](C)CO)C[C@H]1C,nt,nt,-1,nt,-1,nt
CN1CCC(N(C)C(=O)c2ccc(Cl)c(S(=O)(=O)Nc3cc(Cl)ccc3Cl)c2)CC1,nt,i,1,4,1,nt
COc1ccc(CNC(=O)c2cc(-n3cnnc3)ccc2Cl)cc1,6,25*,nt,-4,0,0
